Measured values from PubChem BioAssay (NCI).
Compounds without any hit were thinned out: in the full panel of roughly 79,000, 15% have a hit. Active and inactive are the calls of the source. Cut-off read from the data, not from the text of the source: active = growth inhibition above about 70%; inactive = the rest.

Assays:
[1] = NCI Yeast Anticancer Drug Screen. Data for the rad50 strain (AID 155);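 note: 0% = growth of vehicle-only cultures of the same strain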; settings: S. cerevisiae rad50 strain growth inhibition; at 50.0 µM; stronger effect = higher value
Summary of the method: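 Vehicle-treated cultures provide the reference for the growth inhibition reported for compound-exposed, repair-deficient yeast.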

[2] = NCI Yeast Anticancer Drug Screen. Data for the mec2-1 strain (AID 157); settings: S. cerevisiae mec2-1 strain, at 50.0 µM, stronger effect = higher value
Summary of the method: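 Growth inhibition is read against vehicle-treated controls after compound exposure of the mec2-1 yeast strain, which is defective in DNA damage repair or cell cycle control.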

[3] = NCI Yeast Anticancer Drug Screen. Data for the sgs1 mgt1 strain (AID 161);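 note: 0% = growth of cultures given vehicle only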; settings: S. cerevisiae sgs1 mgt1 strain, at 50.0 µM, stronger effect = higher value
Summary of the method: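 Yeast cells carrying a defined DNA-repair defect were exposed to test compounds. Growth inhibition was measured relative to vehicle-treated controls.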

[4] = NCI Yeast Anticancer Drug Screen. Data for the cln2 rad14 strain (AID 165);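 note: 0% = growth equal to vehicle treated cultures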; settings: S. cerevisiae cln2 rad14 strain, at 50.0 µM, stronger effect = higher value
Summary of the method: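 Growth inhibition, relative to vehicle-treated controls, is the read-out. The test organism is a yeast strain with defined genetic alterations, cln2 rad14.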

[5] = NCI Yeast Anticancer Drug Screen. Data for the bub3 strain (AID 167); settings: S. cerevisiae bub3 mutant strain, at 50.0 µM, stronger effect = higher value
Summary of the method: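 Mutant yeast screening strain plus compound; vehicle-treated cultures serve as the 0% inhibition reference.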

[6] = NCI Yeast Anticancer Drug Screen. Data for the mlh1 rad18 strain (AID 175); settings: S. cerevisiae mlh1 rad18 strain growth inhibition; at 50.0 µM; stronger effect = higher value
Summary of the method: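 Cells of a genetically altered yeast strain, deficient in DNA damage repair, were treated with compound. Their growth was then compared with that of vehicle-treated cultures to give inhibition.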

Measured: growth inhibition

COc1ccc2[nH]cc(CCN)c2c1
inactive: [1] 3.95% | [2] -12.4% | [3] -13.5% | [4] -10.4% | [5] 3.6% | [6] -24.1%

O=C1/C(=C\c2ccccc2)N2CCC1CC2
inactive: [1] 4.2% | [2] -18.1% | [3] -1.65% | [4] -70.6% | [5] -18.1% | [6] -20.6%

OC(COc1cccc2ccccc12)CN(CCCl)CCCl (stereo not given)
inactive: [1] 6.85% | [2] -12.5% | [3] -5.6% | [4] 4.05% | [5] 8.55% | [6] -30.1%

Nc1c(S(=O)(=O)O)cc(Nc2ccc(S(=O)(=O)O)c(Nc3nc(Cl)nc(Cl)n3)c2)c2c1C(=O)c1ccccc1C2=O
inactive: [1] -14.3% | [2] -31.8% | [3] -27.4% | [4] -14.3% | [5] -32.7% | [6] -37.9%

C#CC1(O)CCCCCC1
inactive: [1] 11.6% | [2] 3.45% | [3] -7.55% | [4] 8.55% | [5] 12.4% | [6] 6.8%

COc1cc(C2c3cc4c(cc3C(O)[C@H]3COC(=O)C23)OCO4)cc(OC)c1O (stereo not given in full)
inactive: [1] -38.8% | [2] -50.8% | [3] -27.1% | [4] -1.8% | [5] -13.9% | [6] 38.6%

O.O=C(O)C(=O)O.[NH2-].[Zn]
inactive: [1] -14.6% | [2] 9.25% | [3] -6.5% | [4] 35.1% | [5] -2.3% | [6] -2.05%

CN(N=O)C1=NC2(CCCCC2)P(=O)(NNc2ncccn2)O1 (stereo not given)
inactive: [1] 0.9% | [2] -17.9% | [3] -15.2% | [4] 9.85% | [5] 11.2% | [6] 13.1%

CC([NH-])C(=O)O.CC([NH-])C(=O)O.[Cu+2] (stereo not given)
inactive: [1] -0.95% | [2] 11.3% | [3] 15.6% | [4] -40.1% | [5] -15.9% | [6] 19.6%

NCCC1CCc2[nH]c3ccccc3c2C1 (stereo not given)
inactive: [1] -7.3% | [2] -6.1% | [3] -0.5% | [4] -52.4% | [5] -15.3% | [6] -8.15%

CC(=O)OCC1OC(OC(C)=O)C(N(CCCl)CCCl)C(OC(C)=O)C1OC(C)=O (stereo not given)
inactive: [1] 2.2% | [2] 7% | [3] 6.75% | [4] 23.9% | [5] -2.25% | [6] -33.6%

Fc1ccc(C(Cl)(Cl)Cl)cc1
inactive: [1] -8.9% | [2] -33.5% | [3] 2.75% | [4] -17.2% | [5] -17.1% | [6] 6.2%

CC(=O)c1ccc(-c2ccccc2)cc1
inactive: [1] -5.3% | [2] 2.6% | [3] 8.45% | [4] 11.9% | [5] 3.6% | [6] 18.1%

CCC(Br)(CC)C(N)=O
inactive: [1] -33.5% | [2] -5.4% | [3] -26.1% | [4] -89.7% | [5] -28.1% | [6] -27.9%

CC(C)CCN(CCC(C)C)CC(O)c1ccc(Br)cc1 (stereo not given)
inactive: [1] 5.1% | [2] -13.1% | [3] 6.1% | [4] -47.5% | [5] -15.6% | [6] 0.35%

C1=C[N-]c2c3c(ccc2=C1)=CC=C[N-]3.C1=C[N-]c2c3c(ccc2=C1)=CC=C[N-]3.[Cl][Ru][Cl]
active: [1] 70.3%
inactive: [2] 28.3% | [3] 49% | [4] 44.4% | [5] 61% | [6] 33.8%

O=c1[nH]c2ccccc2c(=O)n1-c1ccccc1
inactive: [1] -8.1% | [2] -4.45% | [3] -1.05% | [4] -6.05% | [5] -2% | [6] -15.4%

[Cl][Tl]
inactive: [1] -4.7% | [2] 5.2% | [3] 9.5% | [4] -11.3% | [5] -41% | [6] -37.5%

O=[N+]([O-])O.[Tl]
inactive: [1] -5.5% | [2] -23.2% | [3] -16.8% | [4] 6.8% | [5] -19.4% | [6] -18.4%

O=C(O)[C@@H](Cl)[C@@H](Cl)C(=O)O
inactive: [1] 30.7% | [2] -11.4% | [3] 22.9% | [4] 6.7% | [5] 9.55% | [6] 17.9%

C/C=C1/CN2CCC34C(=C(C(=O)OC)C1CC23)Nc1ccc(O)cc14 (stereo not given)
inactive: [1] 2.9% | [2] 2.3% | [3] 27.7% | [4] -4.05% | [5] 1.65% | [6] -61%

c1ccc(CN2C3CCCC2CC(c2ccccc2)C3)cc1 (stereo not given)
active: [1] 79.8% | [3] 80.3% | [4] 71.8% | [6] 85.5%
inactive: [2] 63.9% | [5] 65.7%

NC(=O)Cc1nn[nH]n1
inactive: [1] -16.4% | [2] -13.8% | [3] -27.1% | [4] 5.95% | [5] -7.35% | [6] -21.9%

O=C(O)C(=O)O.[Ti].[c-]1[c-][c-][cH-][c-]1.[c-]1[c-][c-][cH-][c-]1
inactive: [1] 23.9% | [2] 14.9% | [3] 29.6% | [4] -54.7% | [5] 24% | [6] 29.7%

O=C(Nc1ccccc1Cl)Oc1c(Cl)cc(S(=O)(=O)F)cc1Cl
inactive: [1] 20.4% | [2] 33.6% | [3] 34.1% | [4] 32.6% | [5] -2.05% | [6] 44.2%

O=P1(c2ccccc2)NC2CCCCC2N1 (stereo not given)
inactive: [1] 24.2% | [2] -8.05% | [3] -5.3% | [4] -87% | [5] -0.9% | [6] 2.95%

C[C@]12CCC(=O)C=C1CC[C@H]1[C@@H]3CCC(=O)[C@@]3(C)CC[C@@]12F
inactive: [1] -2.35% | [2] -6.1% | [3] 2.25% | [4] -31.8% | [5] -3.7% | [6] -5.75%

C(=C/[PH+](c1ccccc1)c1ccccc1)/[PH+](c1ccccc1)c1ccccc1.C(=C/[PH+](c1ccccc1)c1ccccc1)/[PH+](c1ccccc1)c1ccccc1.C(=C/[PH+](c1ccccc1)c1ccccc1)/[PH+](c1ccccc1)c1ccccc1.[Pt]
inactive: [1] 8.65% | [2] 17.6% | [3] 36% | [4] 36.9% | [5] 13.8% | [6] 36.5%

O=P(O)(Oc1ccccc1)Oc1ccccc1
inactive: [1] 33.7% | [2] 16.4% | [3] 14.8% | [4] 18.2% | [5] 0.55% | [6] 20.9%

C/C=C(\C)C(=O)N[C@@H](c1ccccc1)[C@@H](O)C(=O)OC1C[C@@]2(O)[C@@H](OC(=O)c3ccccc3)[C@@H]3[C@]4(OC(C)=O)CO[C@@H]4C[C@H](O)[C@@]3(C)C(=O)[C@H](OC(C)=O)C(=C1C)C2(C)C (stereo not given in full)
inactive: [1] 34.1% | [2] 13.6% | [3] 13.8% | [4] 16.9% | [5] 21.4% | [6] 29.9%

CN1CCC(OC(=O)Oc2ccccc2)(c2ccccc2)CC1
inactive: [1] 1.6% | [2] 9.6% | [3] 3.95% | [4] 33.7% | [5] 48.5% | [6] -6.65%

CC(=O)[O-].N.N.N.N.[Co+3].[O-][Cl+3]([O-])([O-])[O-].[OH3+]
inactive: [1] -2.35% | [2] 7.3% | [3] -1.45% | [4] 16.1% | [5] 21.9% | [6] 2.7%

CC(C)OP(=O)(OC(C)C)C(=O)Nc1cc(Cl)ccc1Cl
inactive: [1] -23.5% | [2] 14.6% | [3] -6.35% | [4] -31% | [5] 15% | [6] -0.15%

NC(=NC(c1ccccc1)c1ccccc1)N[N+](=O)[O-]
inactive: [1] -4.1% | [2] 5.3% | [3] -12.6% | [4] 2.95% | [5] 7.45% | [6] -17.9%

COc1ccc([C@H]2N[C@@H]2c2ccccn2)cc1
inactive: [1] 3.25% | [2] -1.5% | [3] -7.2% | [4] 17.1% | [5] 4.8% | [6] 20.9%

CCCCOP(=O)(CCCC)OCCCC.CCCCOP(=O)(CCCC)OCCCC.CCCCOP(=O)(CCCC)OCCCC.CCCCOP(=O)(CCCC)OCCCC.O.O.[Co+2].[O-][Cl+3]([O-])([O-])O
inactive: [1] 25.4% | [2] 5.55% | [3] 7.35% | [4] 17.6% | [5] 19.8% | [6] 5.8%

CC(C)CC(NC(=O)C(Cc1ccccc1)NC(=O)CNC(=O)CNC(=O)C(N)Cc1ccc(O)cc1)C(=O)O (stereo not given)
inactive: [1] 0.9% | [2] 2.85% | [3] -8.25% | [4] -7.5% | [5] -0.75% | [6] -11.2%

CC(C)OC(=O)Nc1cccc(Cl)c1
inactive: [1] 25.9% | [2] 1.75% | [3] 23.9% | [4] -3.85% | [5] 0.3% | [6] 4.5%

Cc1cc(OCC2=NCCN2)c(C)c(C)c1Cl
inactive: [1] 44.3% | [2] 26.9% | [3] 36.1% | [4] 51% | [5] 9.2%
active: [6] 79.3%

CN(C)P(=O)(N(C)C)N(C)C
inactive: [1] 23.2% | [2] 6.4% | [3] -7.05% | [4] -16.9% | [5] 23.6% | [6] 25.1%
